The values that follow come from ChEMBL document CHEMBL1961873, “Compounds: GSK PKIS; Assays: Nanosyn kinase panel” (2012).

Test [1] addresses T1, Mitogen-activated protein kinase 12 (Homo sapiens) (UniProt P53778).
T1 sequence (whole entry): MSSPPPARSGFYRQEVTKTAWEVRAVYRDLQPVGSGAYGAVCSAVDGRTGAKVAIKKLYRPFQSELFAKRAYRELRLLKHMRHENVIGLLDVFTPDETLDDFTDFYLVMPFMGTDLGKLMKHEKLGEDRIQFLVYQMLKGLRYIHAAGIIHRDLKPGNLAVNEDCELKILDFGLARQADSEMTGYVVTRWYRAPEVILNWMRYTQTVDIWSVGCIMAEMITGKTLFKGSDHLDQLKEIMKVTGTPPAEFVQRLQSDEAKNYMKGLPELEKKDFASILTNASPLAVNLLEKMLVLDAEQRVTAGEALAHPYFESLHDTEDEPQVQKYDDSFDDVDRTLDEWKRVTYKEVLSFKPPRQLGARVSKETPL
As to conditions: at 1 µM.

Test [2] deals with SRSF protein kinase 1 (Homo sapiens) (UniProt Q96SB4). As to conditions: at 0.1 µM.
Test [3] shares this target. The conditions noted are these: at 1 µM.
In test [4] the target is Phosphatidylinositol 4,5-bisphosphate 3-kinase catalytic subunit alpha isoform (Homo sapiens) (UniProt P42336). As to conditions: at 0.1 µM.
For test [5] the target is unchanged. As to conditions: at 1 µM.
Test [6] has as its target T2, Phosphatidylinositol 4,5-bisphosphate 3-kinase catalytic subunit delta isoform (Homo sapiens) (UniProt O00329).
T2 sequence (whole entry): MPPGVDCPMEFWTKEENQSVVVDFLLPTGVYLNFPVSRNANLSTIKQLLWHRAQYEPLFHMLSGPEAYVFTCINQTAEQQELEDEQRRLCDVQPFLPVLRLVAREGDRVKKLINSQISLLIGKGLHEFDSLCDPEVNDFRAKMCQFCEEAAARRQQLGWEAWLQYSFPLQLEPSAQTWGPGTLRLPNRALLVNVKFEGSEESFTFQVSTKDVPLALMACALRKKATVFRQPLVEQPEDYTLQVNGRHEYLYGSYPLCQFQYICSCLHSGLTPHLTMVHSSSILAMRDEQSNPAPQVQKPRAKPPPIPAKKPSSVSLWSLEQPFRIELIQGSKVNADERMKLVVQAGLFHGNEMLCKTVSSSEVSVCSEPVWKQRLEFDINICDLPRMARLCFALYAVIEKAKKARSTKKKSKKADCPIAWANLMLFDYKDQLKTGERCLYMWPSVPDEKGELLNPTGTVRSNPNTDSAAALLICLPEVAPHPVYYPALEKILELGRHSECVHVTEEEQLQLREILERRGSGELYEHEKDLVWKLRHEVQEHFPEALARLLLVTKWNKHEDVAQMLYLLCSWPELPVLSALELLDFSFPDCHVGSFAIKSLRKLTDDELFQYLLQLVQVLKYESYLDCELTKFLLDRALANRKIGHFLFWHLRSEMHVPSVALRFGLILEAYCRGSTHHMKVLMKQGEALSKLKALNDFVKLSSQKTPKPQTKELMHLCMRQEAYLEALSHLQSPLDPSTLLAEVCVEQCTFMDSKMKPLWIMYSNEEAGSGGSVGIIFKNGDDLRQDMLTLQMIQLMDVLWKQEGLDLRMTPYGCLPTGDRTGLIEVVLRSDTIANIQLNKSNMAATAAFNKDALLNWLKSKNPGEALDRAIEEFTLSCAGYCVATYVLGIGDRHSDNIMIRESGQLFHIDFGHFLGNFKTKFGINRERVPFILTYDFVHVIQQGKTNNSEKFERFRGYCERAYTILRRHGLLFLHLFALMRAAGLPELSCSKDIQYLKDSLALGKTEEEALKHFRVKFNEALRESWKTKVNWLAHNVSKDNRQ
As to conditions: at 0.1 µM.

Test [7] concerns the target T2, Phosphatidylinositol 4,5-bisphosphate 3-kinase catalytic subunit delta isoform (Homo sapiens). As to conditions: at 1 µM.
Test [8] concerns the target Phosphatidylinositol 4-kinase beta (Homo sapiens) (UniProt Q9UBF8). The conditions noted are these: at 0.1 µM.
Test [9] has the same target. As to conditions: at 1 µM.
For test [10], the target named is Sphingosine kinase 1 (Homo sapiens) (UniProt Q9NYA1). The conditions noted are these: at 0.1 µM.
Test [11] has the same target. As to conditions: at 1 µM.
Test [12] has as its target T3, Sphingosine kinase 2 (Homo sapiens) (UniProt Q9NRA0).
T3 sequence (whole entry): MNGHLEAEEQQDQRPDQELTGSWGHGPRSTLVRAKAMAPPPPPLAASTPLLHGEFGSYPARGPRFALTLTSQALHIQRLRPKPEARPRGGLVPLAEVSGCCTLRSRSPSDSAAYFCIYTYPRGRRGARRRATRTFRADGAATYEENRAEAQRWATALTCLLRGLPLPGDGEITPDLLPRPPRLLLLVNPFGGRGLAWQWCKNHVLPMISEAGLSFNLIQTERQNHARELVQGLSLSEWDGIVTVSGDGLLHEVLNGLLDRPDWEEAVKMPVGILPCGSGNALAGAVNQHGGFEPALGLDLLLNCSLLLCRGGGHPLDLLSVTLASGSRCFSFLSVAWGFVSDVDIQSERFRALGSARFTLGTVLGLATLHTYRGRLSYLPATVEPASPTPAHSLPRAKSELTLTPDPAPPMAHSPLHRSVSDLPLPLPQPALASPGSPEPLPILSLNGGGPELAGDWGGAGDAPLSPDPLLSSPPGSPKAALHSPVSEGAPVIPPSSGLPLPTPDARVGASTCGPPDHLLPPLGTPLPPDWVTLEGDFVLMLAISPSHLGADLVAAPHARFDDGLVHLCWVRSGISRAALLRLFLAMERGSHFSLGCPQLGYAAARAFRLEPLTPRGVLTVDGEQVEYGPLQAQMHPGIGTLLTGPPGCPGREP
As to conditions: at 0.1 µM.

In test [13] the target is T3, Sphingosine kinase 2 (Homo sapiens). The conditions noted are these: at 1 µM.
For test [14], the target named is Casein kinase II subunit alpha (Homo sapiens) (UniProt P68400). As to conditions: at 0.1 µM.
Test [15] has the same target. The conditions noted are these: at 1 µM.
For test [16], the target named is T4, Inhibitor of nuclear factor kappa-B kinase subunit alpha (Homo sapiens) (UniProt O15111).
T4 sequence (whole entry): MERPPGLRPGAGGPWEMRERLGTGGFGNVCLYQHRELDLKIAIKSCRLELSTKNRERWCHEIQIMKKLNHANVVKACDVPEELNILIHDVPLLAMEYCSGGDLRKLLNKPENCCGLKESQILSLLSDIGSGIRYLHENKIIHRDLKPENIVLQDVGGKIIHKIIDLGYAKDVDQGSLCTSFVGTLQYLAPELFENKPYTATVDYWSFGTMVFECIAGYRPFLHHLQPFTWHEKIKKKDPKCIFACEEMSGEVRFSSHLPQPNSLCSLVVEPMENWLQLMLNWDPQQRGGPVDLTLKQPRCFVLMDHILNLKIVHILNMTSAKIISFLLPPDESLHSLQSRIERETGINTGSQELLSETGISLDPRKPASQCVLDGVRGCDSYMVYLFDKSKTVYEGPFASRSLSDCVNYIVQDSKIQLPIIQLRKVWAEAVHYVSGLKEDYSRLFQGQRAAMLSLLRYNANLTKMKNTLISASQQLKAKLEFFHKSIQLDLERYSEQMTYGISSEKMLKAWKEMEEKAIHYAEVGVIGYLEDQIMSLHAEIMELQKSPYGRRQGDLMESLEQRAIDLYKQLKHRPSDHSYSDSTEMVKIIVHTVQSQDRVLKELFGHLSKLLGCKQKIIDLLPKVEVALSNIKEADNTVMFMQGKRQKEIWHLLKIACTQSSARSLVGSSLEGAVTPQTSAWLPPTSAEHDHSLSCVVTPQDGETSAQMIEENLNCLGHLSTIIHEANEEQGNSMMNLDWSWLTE
The conditions noted are these: at 0.1 µM.

The target in test [17] is T5, Inhibitor of nuclear factor kappa-B kinase subunit beta (Homo sapiens) (UniProt O14920).
T5 sequence (whole entry): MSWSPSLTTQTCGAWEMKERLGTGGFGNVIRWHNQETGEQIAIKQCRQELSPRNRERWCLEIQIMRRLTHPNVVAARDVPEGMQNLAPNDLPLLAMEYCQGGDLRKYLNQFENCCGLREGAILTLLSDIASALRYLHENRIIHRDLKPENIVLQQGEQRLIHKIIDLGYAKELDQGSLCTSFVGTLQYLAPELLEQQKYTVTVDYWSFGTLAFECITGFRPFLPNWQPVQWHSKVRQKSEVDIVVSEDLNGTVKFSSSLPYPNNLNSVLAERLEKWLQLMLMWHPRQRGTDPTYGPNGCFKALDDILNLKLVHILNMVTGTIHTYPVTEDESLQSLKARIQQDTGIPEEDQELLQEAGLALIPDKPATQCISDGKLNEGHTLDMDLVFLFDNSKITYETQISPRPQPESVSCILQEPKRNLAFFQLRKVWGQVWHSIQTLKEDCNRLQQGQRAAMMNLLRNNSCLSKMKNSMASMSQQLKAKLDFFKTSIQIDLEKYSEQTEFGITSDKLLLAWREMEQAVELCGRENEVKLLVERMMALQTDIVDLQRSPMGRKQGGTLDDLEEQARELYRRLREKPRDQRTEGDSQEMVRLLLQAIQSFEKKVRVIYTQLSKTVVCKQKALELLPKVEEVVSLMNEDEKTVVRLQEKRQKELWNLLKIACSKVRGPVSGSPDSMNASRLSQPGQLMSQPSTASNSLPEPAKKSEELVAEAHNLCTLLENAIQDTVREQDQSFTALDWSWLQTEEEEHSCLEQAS
The conditions noted are these: at 0.1 µM.

The target of test [18] is T5, Inhibitor of nuclear factor kappa-B kinase subunit beta (Homo sapiens). As to conditions: at 1 µM.
Test [19] deals with T6, Inhibitor of nuclear factor kappa-B kinase subunit epsilon (Homo sapiens) (UniProt Q14164).
T6 sequence (whole entry): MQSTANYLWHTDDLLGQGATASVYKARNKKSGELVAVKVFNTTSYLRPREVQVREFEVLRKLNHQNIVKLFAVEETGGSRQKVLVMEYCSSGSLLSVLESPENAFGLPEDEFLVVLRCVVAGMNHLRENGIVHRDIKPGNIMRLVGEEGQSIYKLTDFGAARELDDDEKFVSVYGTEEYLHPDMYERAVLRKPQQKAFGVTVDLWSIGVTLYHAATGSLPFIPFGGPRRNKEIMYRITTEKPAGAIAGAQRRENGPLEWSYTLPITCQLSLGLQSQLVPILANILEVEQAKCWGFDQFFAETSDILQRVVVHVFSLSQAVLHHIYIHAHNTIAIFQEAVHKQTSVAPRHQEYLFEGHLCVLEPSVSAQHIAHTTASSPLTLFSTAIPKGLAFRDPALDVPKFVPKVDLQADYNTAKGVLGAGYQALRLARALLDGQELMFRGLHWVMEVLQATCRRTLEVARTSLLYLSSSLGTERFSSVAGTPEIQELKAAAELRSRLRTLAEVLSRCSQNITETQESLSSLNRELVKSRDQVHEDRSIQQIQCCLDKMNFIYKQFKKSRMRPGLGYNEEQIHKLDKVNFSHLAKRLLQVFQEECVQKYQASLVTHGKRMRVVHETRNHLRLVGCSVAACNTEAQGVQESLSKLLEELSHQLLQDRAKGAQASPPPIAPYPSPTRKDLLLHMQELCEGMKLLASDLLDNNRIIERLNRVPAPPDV
The conditions noted are these: at 0.1 µM.

Test [20] deals with T4, Inhibitor of nuclear factor kappa-B kinase subunit alpha (Homo sapiens). The conditions noted are these: at 1 µM.

SMILES strings stand for the structures.

Chain of Phosphatidylinositol 4,5-bisphosphate 3-kinase catalytic subunit alpha isoform (Homo sapiens) (P42336 whole entry, canonical isoform): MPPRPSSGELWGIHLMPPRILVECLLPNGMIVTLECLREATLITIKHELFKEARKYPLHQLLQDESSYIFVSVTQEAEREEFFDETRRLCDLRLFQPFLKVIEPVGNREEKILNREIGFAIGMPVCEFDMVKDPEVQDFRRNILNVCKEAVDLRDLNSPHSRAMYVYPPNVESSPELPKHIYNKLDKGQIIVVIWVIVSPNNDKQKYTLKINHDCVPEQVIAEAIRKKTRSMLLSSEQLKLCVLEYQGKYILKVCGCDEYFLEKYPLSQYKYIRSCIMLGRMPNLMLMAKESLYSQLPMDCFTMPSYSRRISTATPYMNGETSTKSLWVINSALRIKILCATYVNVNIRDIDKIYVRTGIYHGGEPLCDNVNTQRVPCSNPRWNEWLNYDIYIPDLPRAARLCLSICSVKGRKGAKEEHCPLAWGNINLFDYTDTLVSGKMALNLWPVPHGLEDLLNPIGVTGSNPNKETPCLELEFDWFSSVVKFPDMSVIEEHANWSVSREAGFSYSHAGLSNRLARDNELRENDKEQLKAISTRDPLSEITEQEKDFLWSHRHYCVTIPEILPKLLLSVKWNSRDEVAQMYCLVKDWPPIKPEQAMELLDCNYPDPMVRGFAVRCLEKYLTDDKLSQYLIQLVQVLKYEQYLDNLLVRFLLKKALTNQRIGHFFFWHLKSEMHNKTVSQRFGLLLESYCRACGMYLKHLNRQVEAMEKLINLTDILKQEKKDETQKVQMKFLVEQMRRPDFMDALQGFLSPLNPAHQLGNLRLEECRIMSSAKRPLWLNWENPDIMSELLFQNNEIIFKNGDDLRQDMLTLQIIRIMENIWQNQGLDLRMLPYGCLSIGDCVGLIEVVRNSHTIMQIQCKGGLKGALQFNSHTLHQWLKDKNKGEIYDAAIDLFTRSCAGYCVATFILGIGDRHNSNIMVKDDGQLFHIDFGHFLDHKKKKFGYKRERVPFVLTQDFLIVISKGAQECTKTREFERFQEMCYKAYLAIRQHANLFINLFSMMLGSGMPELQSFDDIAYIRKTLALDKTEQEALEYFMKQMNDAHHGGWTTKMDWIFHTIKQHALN
Chain of SRSF protein kinase 1 (Homo sapiens) (Q96SB4 whole entry): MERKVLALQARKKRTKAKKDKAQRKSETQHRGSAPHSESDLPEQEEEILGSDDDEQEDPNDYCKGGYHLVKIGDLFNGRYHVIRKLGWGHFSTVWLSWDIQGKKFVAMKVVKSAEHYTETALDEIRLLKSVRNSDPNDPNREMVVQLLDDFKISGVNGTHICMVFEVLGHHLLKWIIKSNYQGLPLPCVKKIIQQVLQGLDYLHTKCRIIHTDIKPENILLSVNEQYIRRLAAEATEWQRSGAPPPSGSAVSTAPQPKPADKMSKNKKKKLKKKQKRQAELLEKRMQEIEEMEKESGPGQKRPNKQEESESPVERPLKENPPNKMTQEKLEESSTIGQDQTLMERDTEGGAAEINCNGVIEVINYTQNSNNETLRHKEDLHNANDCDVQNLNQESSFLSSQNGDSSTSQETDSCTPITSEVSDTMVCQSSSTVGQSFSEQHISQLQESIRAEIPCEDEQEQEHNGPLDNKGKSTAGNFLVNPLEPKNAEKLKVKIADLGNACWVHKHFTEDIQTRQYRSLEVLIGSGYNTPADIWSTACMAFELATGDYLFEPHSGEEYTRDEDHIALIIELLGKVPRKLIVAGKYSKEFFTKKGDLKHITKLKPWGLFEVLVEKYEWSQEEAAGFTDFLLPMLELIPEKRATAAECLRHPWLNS
Chain of Sphingosine kinase 1 (Homo sapiens) (Q9NYA1 whole entry): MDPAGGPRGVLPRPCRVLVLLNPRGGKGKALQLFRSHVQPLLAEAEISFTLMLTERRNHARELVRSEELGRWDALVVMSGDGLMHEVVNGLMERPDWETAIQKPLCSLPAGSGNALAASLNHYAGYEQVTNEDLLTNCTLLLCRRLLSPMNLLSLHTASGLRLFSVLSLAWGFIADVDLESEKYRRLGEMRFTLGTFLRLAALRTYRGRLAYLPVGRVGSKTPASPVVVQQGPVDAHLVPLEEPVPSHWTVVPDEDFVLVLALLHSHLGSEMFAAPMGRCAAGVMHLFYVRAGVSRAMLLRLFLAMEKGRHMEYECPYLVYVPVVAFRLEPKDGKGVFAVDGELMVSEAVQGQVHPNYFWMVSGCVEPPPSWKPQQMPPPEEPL
Chain of Phosphatidylinositol 4-kinase beta (Homo sapiens) (Q9UBF8 2-816 limits assumed): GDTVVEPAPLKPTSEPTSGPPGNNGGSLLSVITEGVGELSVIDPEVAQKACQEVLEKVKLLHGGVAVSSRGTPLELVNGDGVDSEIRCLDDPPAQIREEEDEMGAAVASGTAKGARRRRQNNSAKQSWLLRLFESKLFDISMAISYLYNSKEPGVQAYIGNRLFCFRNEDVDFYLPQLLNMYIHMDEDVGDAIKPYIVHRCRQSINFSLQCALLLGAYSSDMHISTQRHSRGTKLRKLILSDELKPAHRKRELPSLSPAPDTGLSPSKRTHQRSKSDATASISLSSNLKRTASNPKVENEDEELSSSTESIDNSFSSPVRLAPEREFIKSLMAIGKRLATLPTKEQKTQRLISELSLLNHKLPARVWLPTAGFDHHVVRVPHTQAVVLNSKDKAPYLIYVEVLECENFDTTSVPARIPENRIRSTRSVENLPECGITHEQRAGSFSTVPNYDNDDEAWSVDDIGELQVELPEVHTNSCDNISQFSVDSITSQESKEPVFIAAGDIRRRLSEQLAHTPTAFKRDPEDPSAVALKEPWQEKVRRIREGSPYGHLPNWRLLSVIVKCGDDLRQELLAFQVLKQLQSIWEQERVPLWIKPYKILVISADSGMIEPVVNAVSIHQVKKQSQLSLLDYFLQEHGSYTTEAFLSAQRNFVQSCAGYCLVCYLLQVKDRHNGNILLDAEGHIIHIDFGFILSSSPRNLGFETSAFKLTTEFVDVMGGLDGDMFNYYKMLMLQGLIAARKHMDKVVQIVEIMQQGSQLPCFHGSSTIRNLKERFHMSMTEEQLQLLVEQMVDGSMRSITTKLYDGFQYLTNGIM
Chain of Casein kinase II subunit alpha (Homo sapiens) (P68400 whole entry, looked up): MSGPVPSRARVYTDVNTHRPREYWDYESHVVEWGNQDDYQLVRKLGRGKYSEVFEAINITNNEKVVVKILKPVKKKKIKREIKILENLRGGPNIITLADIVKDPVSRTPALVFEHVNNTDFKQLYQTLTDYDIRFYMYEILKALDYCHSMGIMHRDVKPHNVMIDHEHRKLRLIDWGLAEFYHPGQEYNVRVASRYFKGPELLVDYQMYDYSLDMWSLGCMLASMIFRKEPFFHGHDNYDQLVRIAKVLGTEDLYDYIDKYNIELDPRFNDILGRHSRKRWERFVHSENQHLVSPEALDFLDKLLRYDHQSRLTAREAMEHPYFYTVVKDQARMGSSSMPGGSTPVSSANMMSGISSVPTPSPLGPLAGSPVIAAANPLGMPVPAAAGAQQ

With `CN(C)CCOc1ccc(-c2cc(-c3ccc4c(c3)CCC4=NO)c(-c3ccncc3)o2)cc1`, the inhibition (as a rule, the drop in the measured response relative to a control, in per cent) in [1] is -0.32%; in [2], -1.96%; in [3], -0.37%; in [4], -0.14%; in [5] it was 1.74%; in test [6], 2.02%. The inhibition in test [7] is 6.39%; in test [8], 3.66%; in test [9] it was 2.02%; in test [10] it was -0.35%; in test [11], -2.32%; in [12] it was -0.68%. Further, the inhibition in test [13] is 0.96%; in test [14], -3%; in [15], 0.33%; in test [16], -4.03%; in [17] it was -1.54%; in test [18], -1.92%. In addition, the inhibition in [19] was -1.86%.
Take `C[C@@H](Oc1cc(-n2cnc3ccc(OCC4CCN(C)CC4)cc32)sc1C(N)=O)c1ccccc1Cl`: the inhibition in [1] was 6.25%; in [2] it was -2.59%; in [3], -1.67%; in test [4] it was 8.19%; in test [5] it was 27.3%; in [6], 15.6%. The inhibition in test [7] was 74.6%; in test [8], -6.34%; in [10], 1.45%; in test [11] it was 1.57%; in test [13] it was -0.12%; in test [14] it was 6.48%. Also, the inhibition was 19.4% in test [15]; 5.03% in test [16]; 1.69% in test [20]; 1.98% in test [17]; 3.37% in [18]; 2.73% in [19].
As for `CN1CCN(CCCNc2nc3ccc(Oc4ccc(NC(=O)Nc5cc(C(F)(F)F)ccc5F)cc4)cc3[nH]2)CC1`, the inhibition in test [1] is 1.58%; in test [2], -1.48%; in test [3] it was -3.44%; in test [4], 2.13%; in [5] it was 0.9%; in test [6] it was 1.3%. In addition, the inhibition was 7.49% in test [7]; 1.45% in test [8]; -2.72% in test [9]; -1.28% in test [10]; -1.27% in [11]; -0.2% in test [12]. The inhibition in [13] is -0.28%; in [14], -2.06%; in test [15], -5.31%; in test [16], 3.44%; in [20], -6.02%; in [17], 0.21%. The inhibition in test [18] is -0.85%; in test [19], -0.49%.
